This is part of a sample that, as a whole, favours compounds with a hit. Of some 83,000 tested, about 20% had one in any assay.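 Treatment: one concentration, 48 hours, 96-well format. Scoring: percent growth, with anything below 10 considered active.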 A number with no mark means an inactive call. Active and inactive are the calls of the source.
system: OVCAR-5 ovarian; assay: NCI-60 one-dose screen, 48 h (100 = growth as untreated, 0 = no growth, -100 = all killed); conditions: 10 µM unless noted

| Compound | growth |
| --- | --- |
| Cc1ccc2c(c1)c(Sc1ccc(C(=O)NO)cc1)c1n2CN(C)CC1 | 7.36% (active) |
| O=C1NC(=S)S/C1=C\c1cccc([N+](=O)[O-])c1 | 96.9% |
| CCCN(CCC)c1ccc(/C=C/c2ccc3cc(OCC)ccc3n2)cc1 | 110% |
| Clc1ccc(C2=NN(c3ccccc3)[C@H](c3cn(-c4ccccc4)nc3-c3ccccc3)C2)cc1 | 97.8% |
| COc1cc(C(=O)/C=C/c2c(-c3cccs3)nc3sccn23)cc(OC)c1OC | 0.426% (active) |
| CCOC(=O)C1=C(C)N2C(=NC3=C(CCCC/C3=C\c3cc(OC)c(OC)c(OC)c3)C2c2cc(OC)c(OC)c(OC)c2)S1 (centres undefined) | 85.6% |
| CN1CCN(c2nc(-c3ccncc3)nc3sc4c(c23)CCCCCC4)CC1 | 81.3% |
| COc1ccc(-n2ncc3c4nc(OC)c(S(=O)(=O)c5ccccc5)cc4ccc32)cc1 | 91.3% |
| COc1ccc(C2CC(c3cc(OC)c(OC)c(OC)c3)=NN2c2ccc(S(N)(=O)=O)cc2)cc1 (centres undefined) | 92.3% |
| Cc1nn(CC(=O)O)c2c1C(=O)CC(C)(C)C2 | 91.2% |
| O=C1C(Br)=C(c2ccccc2)C(=O)C(Br)=C1c1ccccc1 | 96.7% |
| Cc1ccc(C)c2c1sc1nc3nc4sc5ccccc5n4c(=N)c3c(=O)n12 | 91.3% |
| Nc1cc(Br)c(-c2nnc(CCC(=O)c3nc4ccccc4[nH]3)o2)c(Br)c1 | 97.2% |
| COc1ccc(Nc2nc(NCCNc3ccnc4cc(Cl)ccc34)nc(N3CCOCC3)n2)cc1 | 130% |
| Cc1nc2cc(Nc3nc(N4CCOCC4)nc(N4CCN(C)CC4)n3)ccc2n1Cc1ccccc1 | 96.7% |
| COc1ccc(-c2nc3sc(C)cn3c2/C=C/C(=O)c2cc(OC)c(OC)c(OC)c2)cc1 | 113% |
| O=[N+]([O-])c1ccc(O)c2ncccc12 | 89.8% |

| Compound | growth |
| --- | --- |
| CC1(C)N=C(N)N=C(N)N1c1cccc(/C=C/C=C/c2cccc([N+](=O)[O-])c2)c1 | 44.7% |
| O=c1nc(NO)[nH]c(=O)n1Cc1ccccc1 | 101% |
| C[C@@H](Oc1cc(-c2cnn(C3CC4(CCNCC4)C3)c2)cnc1N)c1c(F)ccc(Cl)c1Cl | 27.8% |
| C=CC(=O)N1CC2(CC(n3nc(-c4ccc(Oc5ccccc5)cc4)c4c(N)ncnc43)C2)C1 | 54.8% |
| COc1ccc(OC)c(C2C(C#N)=C(N)Oc3cc(O)ccc32)c1 (centres undefined) | 97% |
| CC(C)(C)[Si](C)(C)OC1[C@@H](O[Si](C)(C)C(C)(C)C)[C@@H](CNC(=O)NC(=O)C(F)(F)F)O[C@H]1n1cnc2c(NC(=O)Nc3ccccc3)ncnc21 (some centres undefined) | 88.8% |
| Nc1nc(N)c(N=Nc2c(Br)cc(S(N)(=O)=O)cc2Br)c(N)n1 | 109% |
| O=C(NCc1cccnc1)c1ccc([N+](=O)[O-])o1 | -1.25% (active) |
| Cn1c(=O)c2c(-c3ccccc3F)n(-c3ccc4c(c3)OCO4)cc2n(C)c1=O | 98.6% |
| Nc1nc2c(s1)CCc1c-2c(Br)n(Cc2ccccc2)c1Br | 105% |
| CN1CCc2c(c3ccccc3c3ccccc23)C1 | 60% |
| COc1cccc(C2C3=C(COC3=O)N(CCO)c3cc4c(cc32)CCC4)c1 (centres undefined) | 32.9% |
| O=C(Nc1ccc(F)cc1)c1ccc(C(=O)Nc2ccc(F)cc2)cc1 | 101% |
| Cc1cc(O)cc2c1[C@H]1CC[C@]3(C)[C@@H](O)CC[C@H]3[C@@H]1C=C2 | 114% |
| C[C@@H](Oc1cc(-c2cnn(C3CC4(CCCNC4)C3)c2)cnc1N)c1c(Cl)ccc(F)c1Cl (some centres undefined) | 34.3% |
| Clc1ccc(Nc2nc(Nc3ccccc3)nc(Nc3ccc(-c4cc(-c5ccc(Cl)cc5)on4)cc3)n2)cc1 | 87.2% |
| Cc1nc(-c2ccccc2)cc2c(O)c(C(=O)N/N=C/Cc3ccccc3)[nH]c(=O)c12 | 101% |

From PubChem BioAssay (NCI)
